Measured values: PubChem BioAssay (NCATS)
Records with an inconclusive call do not appear. The source made the active and inactive calls. The call rests on the fitted dose curve; in most records, active means well fitted curve in the direction sought with a large enough effect; inconclusive means small, poorly fitted or top-dose-only effect, or another doubt; inactive means no such curve, though single readings can be large; an effect the other way counts as inactive or inconclusive.

How the values were obtained:
CRL-7250 = normal cell line; experiment: Cytotoxic Profiling of Annotated Libraries Using Quantitative High-Throughput Screening (AID 1296008); conditions: Five cell lines viability, CellTiter-Glo ATP luminescence, 48-72 h; max response: stronger effect = lower value; further: nearly all actives have a fitted effect of over 60% in size; on max response: on the % scale 0 is the no-effect control and ±100 the full control effect
Summary of the method: (§1)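 Compounds were pin-transferred onto cells and incubated 48 or 72 hr at 37 degree Celsius, 95% humidity. CellTiter-Glo was added, plates sat 10 min at room temperature, then ATP-coupled luminescence was imaged as the viability read-out.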

HEK293 = experiment: as above; conditions: Five cell lines viability, CellTiter-Glo ATP luminescence, 48-72 h; max response: stronger effect = lower value
Summary of the method: as §1

HaCat [1] = experiment: as above; conditions: Five cell lines viability, CellTiter-Glo ATP luminescence, 48-72 h; max response: stronger effect = lower value
Summary of the method: as §1

KB-3-1 = experiment: as above; conditions: Five cell lines viability, CellTiter-Glo ATP luminescence, 48-72 h; max response: stronger effect = lower value
Summary of the method: as §1

NIH3T3 = experiment: as above; conditions: Five cell lines viability, CellTiter-Glo ATP luminescence, 48-72 h; max response: stronger effect = lower value
Summary of the method: as §1

HACAT [2] = experiment: qHTS assay to identify novel small-molecules to repurpose for Merkel cell carcinoma treatment (AID 1296009); conditions: MCC and control cell lines, CellTiter-Glo viability, 72 h; at 44.8 µM (top of the series) unless noted; further: nearly all actives have a fitted effect of over 60% in size
Summary of the method: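 Luminescence from CellTiter-Glo, read 10 min after addition at room temperature, reported viability following a 72 hr, 37 degree celsius treatment with NPC or MIPE compounds in titration; values normalized to plate controls.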

C33A = experiment: Primary qHTS to identify gynecologic anti-cancer compounds using libraries of approved drugs and bioactive compounds (AID 1345084); conditions: Gynecologic cancer cell panel viability, ATPlite luminescence, 48 h; series mostly up to 57.5 µM; further: on the % scale 0 is the no-effect control and ±100 the full control effect; nearly all actives have a fitted effect of over 55% in size
Summary of the method: (§2)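 Cells, 1,000 per well, were allowed to settle for 16 h at 37 C before compound addition. Five concentrations were tested for 48 h, and viability was read by ATPlite luminescence after 15 min at room temperature.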

CAOV3 = experiment: as above; conditions: Gynecologic cancer cell panel viability, ATPlite luminescence, 48 h; series mostly up to 57.5 µM
Summary of the method: as §2

CASKI = experiment: as above; conditions: Gynecologic cancer cell panel viability, ATPlite luminescence, 48 h; series mostly up to 57.5 µM
Summary of the method: as §2

Es-2 = experiment: as above; conditions: Gynecologic cancer cell panel viability, ATPlite luminescence, 48 h; series mostly up to 57.5 µM
Summary of the method: as §2

HeLa = experiment: as above; conditions: Gynecologic cancer cell panel viability, ATPlite luminescence, 48 h; series mostly up to 57.5 µM
Summary of the method: as §2

Hek293T = experiment: as above; conditions: Gynecologic cancer cell panel viability, ATPlite luminescence, 48 h, control line for the selectivity index; series mostly up to 57.5 µM
Summary of the method: as §2

JEG-3 = experiment: as above; conditions: Gynecologic cancer cell panel viability, ATPlite luminescence, 48 h; series mostly up to 57.5 µM
Summary of the method: as §2

OV90 = experiment: as above; conditions: Gynecologic cancer cell panel viability, ATPlite luminescence, 48 h; series mostly up to 57.5 µM
Summary of the method: as §2

CC1OC(OC2C(OC(=O)[C@]34CCC(C)(C)C[C@H]3C3=CCC5[C@@]6(C)CC[C@H](OC7OC(C(=O)O)C(O)C(O)C7O)C(C)(C)C6CC[C@@]5(C)[C@]3(C)CC4O)OC(CO)C2O)C(O)C(O)C1OC1OCC(O)C(O)C1O (stereo partly drawn)
inactive: max response (CRL-7250) 0.472% | max response (HEK293) -8.42% | outcome (HaCat [1]) | max response (KB-3-1) 8.03% | max response (NIH3T3) -0.0675% | outcome (HACAT [2]) inactive [at 9.27 µM] | activity change, negative = cytotoxicity (C33A) 6.97% [at 11.6 µM] | activity change, negative = cytotoxicity (CAOV3) 0.294% [at 11.6 µM] | activity change, negative = cytotoxicity (CASKI) 7.85% [at 11.6 µM] | activity change, negative = cytotoxicity (Es-2) -0.633% [at 11.6 µM] | activity change, negative = cytotoxicity (HeLa) 8.57% [at 11.6 µM] | activity change, negative = cytotoxicity (Hek293T) 3.77% [at 11.6 µM] | activity change, negative = cytotoxicity (JEG-3) 3.79% [at 11.6 µM] | activity change, negative = cytotoxicity (OV90) -5.89% [at 11.6 µM]

Cc1c(C)c(NCC(=O)N(C)C2CCN(Cc3ccc(C(N)=O)cc3)CC2)c(C)c(C)c1N
inactive: outcome (CRL-7250) | max response (HEK293) -11.3% | outcome (HaCat [1]) | max response (KB-3-1) -3.8% | max response (NIH3T3) 2.96% | outcome (HACAT [2]) | Potency (C33A) | Potency (CAOV3) | outcome (CASKI) | Potency (Es-2) | Potency (HeLa) | Potency (Hek293T) | Potency (JEG-3) | Potency (OV90)

C=C1CCC2C(C)(C)CCC[C@]2(C)[C@H]1CC/C(C)=C/C(=O)O (stereo partly drawn)
inactive: outcome (CRL-7250) | max response (HEK293) -1.43% | outcome (HaCat [1]) | max response (KB-3-1) -7.37% | max response (NIH3T3) 2.18% | outcome (HACAT [2]) | Potency (C33A) | Potency (CAOV3) | outcome (CASKI) | Potency (Es-2) | Potency (HeLa) | Potency (Hek293T) | Potency (JEG-3) | Potency (OV90)

CC1(C)CCC[C@]2(C)C1CC=C(CO)[C@H]2CC/C(=C/CO)CO (stereo partly drawn)
inactive: max response (CRL-7250) -11.4% | max response (HEK293) -9.82% | outcome (HaCat [1]) | max response (KB-3-1) -0.734% | max response (NIH3T3) 1.71% | outcome (HACAT [2]) | Potency (C33A) | Potency (CAOV3) | outcome (CASKI) | Potency (Es-2) | Potency (HeLa) | Potency (Hek293T) | Potency (JEG-3) | Potency (OV90)

C=C1CCC(OC(C)=O)C2(C)CC3OC(=O)C(C)=C3CC12 (stereo not drawn)
inactive: max response (CRL-7250) -0.951% | max response (HEK293) -10.1% | outcome (HaCat [1]) | max response (KB-3-1) 3.31% | max response (NIH3T3) -1.87% | outcome (HACAT [2]) | Potency (C33A) | Potency (CAOV3) | outcome (CASKI) | Potency (Es-2) | Potency (HeLa) | Potency (Hek293T) | Potency (JEG-3) | Potency (OV90)

C=C1C(OC(C)=O)C(=O)C2C(C)(C)C(O)CCC2(C)C1CC(OC(C)=O)/C(C)=C/COC(C)=O (stereo not drawn)
inactive: max response (CRL-7250) -6.92% | max response (HEK293) -10.7% | outcome (HaCat [1]) | max response (KB-3-1) 5.46% | max response (NIH3T3) -4.73% | outcome (HACAT [2]) inactive [at 17.4 µM] | Potency (C33A) | Potency (CAOV3) | outcome (CASKI) | Potency (Es-2) | Potency (HeLa) | Potency (Hek293T) | Potency (JEG-3) | Potency (OV90)

C=C(CO)C(=O)O[C@H]1C[C@@]23O[C@@H]2CC/C(=C/[C@H]2OC(=O)C(=C)[C@H]12)CO[C@H]3O
inactive: outcome (CRL-7250) | max response (HEK293) -24.8% | outcome (HaCat [1]) | outcome (KB-3-1) | max response (NIH3T3) 2.84% | outcome (HACAT [2]) | Potency (C33A) | Potency (CAOV3) | outcome (CASKI) | Potency (Es-2) | Potency (HeLa) | Potency (Hek293T) | Potency (JEG-3) | Potency (OV90)

N[C@@H](CC(=O)Nc1ccc(Oc2cc(F)c(F)cc2Br)cc1)C(=O)O
inactive: max response (CRL-7250) -23% | max response (HEK293) -28.9% | outcome (HaCat [1]) | max response (KB-3-1) -3.53% | max response (NIH3T3) 0.0129% | outcome (HACAT [2]) | Potency (C33A) | Potency (CAOV3) | outcome (CASKI) | Potency (Es-2) | Potency (HeLa) | Potency (Hek293T) | Potency (JEG-3) | Potency (OV90)

CC1(C)CC[C@]2(C(=O)O[C@@H]3O[C@H](CO)[C@@H](O)[C@H](O)[C@H]3O)[C@H](O)C[C@]3(C)C(=CCC4[C@@]5(C)CC[C@H](O[C@@H]6OC[C@@H](O)[C@H](O)[C@H]6O)[C@@](C)(C(=O)O)C5CC[C@]43C)[C@@H]2C1 (stereo partly drawn)
inactive: max response (CRL-7250) -8.24% | max response (HEK293) -10.4% | outcome (HaCat [1]) | max response (KB-3-1) -4.94% | max response (NIH3T3) 4.43% | outcome (HACAT [2]) inactive [at 17.4 µM] | Potency (C33A) | Potency (CAOV3) | outcome (CASKI) | Potency (Es-2) | Potency (HeLa) | Potency (Hek293T) | Potency (JEG-3) | Potency (OV90)

C=C1CCC2C(C)(C)CC(O)CC2(C)C1CCC(C)CC(=O)O (stereo not drawn)
inactive: max response (CRL-7250) -5.49% | max response (HEK293) 1.49% | outcome (HaCat [1]) | max response (KB-3-1) -5.43% | max response (NIH3T3) -0.43% | outcome (HACAT [2]) | Potency (C33A) | Potency (CAOV3) | outcome (CASKI) | Potency (Es-2) | Potency (HeLa) | Potency (Hek293T) | Potency (JEG-3) | Potency (OV90)

COc1cc(Nc2ccc([N+](=O)[O-])cc2C(=O)O)cc2ccccc12
inactive: max response (CRL-7250) -0.179% | max response (HEK293) 1.77% | outcome (HaCat [1]) | max response (KB-3-1) -5.92% | max response (NIH3T3) -2.53% | outcome (HACAT [2]) | Potency (C33A) | Potency (CAOV3) | outcome (CASKI) | Potency (Es-2) | Potency (HeLa) | Potency (Hek293T) | Potency (JEG-3) | Potency (OV90)

COC(=O)Cn1nc(-c2cccc(OC)c2)c2ccccc21
inactive: max response (CRL-7250) 4.76% | max response (HEK293) -5.92% | outcome (HaCat [1]) | max response (KB-3-1) 1.13% | max response (NIH3T3) 2.46% | outcome (HACAT [2]) | Potency (C33A) | Potency (CAOV3) | outcome (CASKI) | Potency (Es-2) | Potency (HeLa) | Potency (Hek293T) | Potency (JEG-3) | Potency (OV90)
